Target: T1, Aspartate--tRNA(Asp/Asn) ligase (Mycobacterium tuberculosis (strain ATCC 25618 / H37Rv)) (UniProt P9WFW3)
T1 sequence (whole entry): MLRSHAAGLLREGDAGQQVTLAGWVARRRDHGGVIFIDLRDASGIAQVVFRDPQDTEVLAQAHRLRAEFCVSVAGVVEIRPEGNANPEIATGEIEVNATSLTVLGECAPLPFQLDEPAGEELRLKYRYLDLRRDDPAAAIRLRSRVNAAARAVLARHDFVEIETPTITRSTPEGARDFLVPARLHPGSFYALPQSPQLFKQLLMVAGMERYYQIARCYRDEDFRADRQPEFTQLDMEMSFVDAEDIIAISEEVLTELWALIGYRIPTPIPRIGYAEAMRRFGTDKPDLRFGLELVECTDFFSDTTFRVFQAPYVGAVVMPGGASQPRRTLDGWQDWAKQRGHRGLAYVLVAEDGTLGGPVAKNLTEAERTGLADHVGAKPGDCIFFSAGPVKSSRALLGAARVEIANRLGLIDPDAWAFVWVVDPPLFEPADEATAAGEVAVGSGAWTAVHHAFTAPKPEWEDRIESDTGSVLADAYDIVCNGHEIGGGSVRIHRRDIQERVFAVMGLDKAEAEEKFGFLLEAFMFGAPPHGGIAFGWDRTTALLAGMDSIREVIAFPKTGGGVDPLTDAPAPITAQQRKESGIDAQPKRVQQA
Experiment: Assay for Asp RNA synthetase-1 from Mycobacterium tuberculosis
Type: functional
Parameters: scale not given: in the data most compounds retested in dose-response had high values
Conditions: 30 µM

SMILES | Percent Effect [%]
CCc1nsc(NC2CCCn3nc(CC)nc32)n1 (stereo not given) | 1.74
CCOc1ncccc1CNC(=O)N1CCCC1c1cc(C)no1 (stereo not given) | -2.06
C[S+]([O-])CCCNC(=O)c1cc(Br)c2c(c1)OCCO2 (stereo not given) | -1.74
CC(=O)N1CCCN(c2nccc(-c3cn(C)nc3C)n2)CC1 | -4.22
Cc1cnn(C2CN(Cc3ccc4c(c3)OCCO4)C2)c1 | 2.19
CCS(=O)(=O)c1ccc(N2CCC(NC(=O)CCC(C)C)CC2)cc1 | -2.31
CCN1CC2(CCN(CCOCCO)CC2)CC(c2ccccc2)C1=O (stereo not given) | -2.77
CC(NC(=O)NCCCn1cccn1)c1cccnc1 (stereo not given) | -3.83
O=C(c1ccc2c(c1)CCC2)N1C[C@@H](CN2CCOCC2)[C@@H](CO)C1 | 1.28
COc1cccc(-c2noc(-c3ccc(NCC4CC4)nc3)n2)c1OC | -3.57
Cc1ccc(C(=O)N2CCN(S(C)(=O)=O)CC2)cc1N1CCNC1=O | -4.61
O=C(C1CC(=O)N(C2CCCC2)C1)N1CCN(CCn2cccc2)CC1 (stereo not given) | -2.4
COc1ccc(Cc2nnc(SC)o2)cc1OC | -2.13
COCc1nc2n(n1)CCCC2Nc1nc(C2CC2)ns1 (stereo not given) | 0.0804
CCS(=O)(=O)N1CCC(c2nnc(CN3CCCC3)n2C2CC2)CC1 | -0.379
CCC(C(=O)NCc1ccncc1)N(c1ccc(OC)cc1)S(C)(=O)=O (stereo not given) | 1.25
CCc1nc(CCNC(=O)Nc2cc(C(N)=O)sc2C)cs1 | -1.32
CC(C)SCC(=O)N1CCc2c(nc(N(C)C)nc2N(C)C)C1 | -3.12
Cc1nc(C)n(CC2CCCCN2CC(=O)Nc2nncs2)n1 (stereo not given) | -3.83
COc1cc(CNC(=O)NCCCF)cc(Br)c1OC | -0.885

SMILES | Percent Effect [%]
COc1cccc(S(=O)(=O)CCN2CCCN(C(C)=O)CC2)c1 | -1.55
CCC(=O)N1CC[C@@H](c2ccc3ccccc3c2)[C@H](O)C1 | 2.26
CC(=O)Nc1c(C)cnn1Cc1cc(F)ccc1F | 2.1
COCCN(C)CC(=O)N1C[C@H]2CC[C@@H]1CN(C(=O)c1ccncc1)C2 | -1.85
CC(C)(C)N1CC(C(=O)N2CCN(CCn3cccc3)CC2)CC1=O (stereo not given) | 1.18
O=C1N(Cc2cccc(F)c2F)CCCC1(O)CNC1CCCC1 (stereo not given) | -0.655
COCCc1noc(CN(C)C2CCCN(c3ccc(C)nn3)C2)n1 (stereo not given) | 0.172
NC(=O)C1CCCN1Cc1cccc(NC(=O)c2ccsc2)c1 (stereo not given) | 2.98
COc1ccccc1OCCN1CCCC(c2noc(C3CC3)n2)C1 (stereo not given) | -2.65
O=C(Nc1cccc(OCc2ccc(F)cc2)c1)C1COCCO1 (stereo not given) | -1.28
O=C(c1ccncc1)N1C[C@@H]2CC[C@H](C1)N(C(=O)N1CCOCC1)C2 | 2.77
Cc1nccn1CCC1CCCCN1C(=O)c1ccc2[nH]nnc2c1 (stereo not given) | 1.02
Cc1cnn(CCNCc2ccc(OCC(N)=O)cc2)c1 | -4.2
Cc1cnn(CCNCc2csc(C)n2)c1 | 0.747
CC(O)CN1CCN(C(=O)c2cnn(-c3ccc(Cl)cc3)c2)CC1 (stereo not given) | -5.67
CCSCCC(=O)Nc1ncn(CC(=O)NCc2ccccc2)n1 | -2.33
CCC(C(=O)NCc1ccncc1)N(c1cccc(C)c1)S(C)(=O)=O (stereo not given) | -1.51
c1nc(N2CCCCC2Cn2cncn2)c2ccsc2n1 (stereo not given) | -0.379
Cc1cc(C)n(CC(=O)N(C)Cc2csc(-c3cccs3)n2)c(=O)n1 | -0.356
c1ccc2c(N3CCCCC3Cn3cncn3)ncnc2c1 (stereo not given) | 0.172
